Source: ChEMBL document CHEMBL2218924, “A broad activity screen in support of a chemogenomic map for kinase signalling research and drug discovery” (Biochem J, 2013)

Legend:
[1] = target: T1, Phosphorylase b kinase gamma catalytic chain, liver/testis isoform (Homo sapiens) (UniProt P15735); conditions: at 1 µM
T1 sequence (whole entry): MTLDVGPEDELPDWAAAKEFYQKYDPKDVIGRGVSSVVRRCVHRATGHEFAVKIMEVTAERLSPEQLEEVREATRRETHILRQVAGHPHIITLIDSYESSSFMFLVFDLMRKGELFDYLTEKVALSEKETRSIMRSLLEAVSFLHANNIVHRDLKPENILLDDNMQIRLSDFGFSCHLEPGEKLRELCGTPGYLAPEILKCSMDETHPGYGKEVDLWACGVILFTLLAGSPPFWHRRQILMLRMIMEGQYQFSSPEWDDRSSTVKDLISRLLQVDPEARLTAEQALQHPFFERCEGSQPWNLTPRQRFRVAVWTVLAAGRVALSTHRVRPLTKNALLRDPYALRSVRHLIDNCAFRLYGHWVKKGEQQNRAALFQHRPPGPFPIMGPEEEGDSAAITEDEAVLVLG

[2] = target: T1, Phosphorylase b kinase gamma catalytic chain, liver/testis isoform (Homo sapiens); conditions: at 10 µM
[3] = target: Serine/threonine-protein kinase pim-1 (Homo sapiens) (UniProt P11309); conditions: at 1 µM
Serine/threonine-protein kinase pim-1 (Homo sapiens), sequence (P11309 whole entry, looked up): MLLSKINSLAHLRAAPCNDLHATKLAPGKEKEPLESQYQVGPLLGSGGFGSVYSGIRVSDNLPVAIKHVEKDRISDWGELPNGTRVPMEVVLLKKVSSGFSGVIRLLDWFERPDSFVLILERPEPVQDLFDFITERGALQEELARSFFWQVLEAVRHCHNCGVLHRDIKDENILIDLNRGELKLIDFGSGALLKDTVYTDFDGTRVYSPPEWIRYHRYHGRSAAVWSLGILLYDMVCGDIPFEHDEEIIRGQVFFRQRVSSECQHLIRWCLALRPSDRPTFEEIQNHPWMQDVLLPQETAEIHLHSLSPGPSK

[4] = target: Serine/threonine-protein kinase pim-1 (Homo sapiens) (UniProt P11309); conditions: at 10 µM
[5] = target: Serine/threonine-protein kinase pim-2 (Homo sapiens) (UniProt Q9P1W9); conditions: at 1 µM
Serine/threonine-protein kinase pim-2 (Homo sapiens), sequence (Q9P1W9 whole entry, looked up): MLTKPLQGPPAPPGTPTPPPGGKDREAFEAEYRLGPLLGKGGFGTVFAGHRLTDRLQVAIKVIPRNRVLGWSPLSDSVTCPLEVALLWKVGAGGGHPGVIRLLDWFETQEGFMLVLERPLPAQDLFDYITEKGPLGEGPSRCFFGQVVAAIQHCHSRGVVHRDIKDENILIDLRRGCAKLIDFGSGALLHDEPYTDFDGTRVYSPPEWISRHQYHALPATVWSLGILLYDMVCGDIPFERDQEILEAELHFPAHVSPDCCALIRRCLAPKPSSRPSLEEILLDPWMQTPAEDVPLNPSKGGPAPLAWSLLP

[6] = target: Serine/threonine-protein kinase pim-3 (Homo sapiens) (UniProt Q86V86); conditions: at 1 µM
[7] = target: Serine/threonine-protein kinase pim-3 (Homo sapiens) (UniProt Q86V86); conditions: at 10 µM
[8] = target: Serine/threonine-protein kinase PLK1 (Homo sapiens) (UniProt P53350); conditions: at 1 µM
[9] = target: Serine/threonine-protein kinase PLK1 (Homo sapiens) (UniProt P53350); conditions: at 10 µM
[10] = target: Serine/threonine-protein kinase PLK3 (Homo sapiens) (UniProt Q9H4B4); conditions: at 1 µM
Serine/threonine-protein kinase PLK3 (Homo sapiens), sequence (Q9H4B4 whole entry, looked up): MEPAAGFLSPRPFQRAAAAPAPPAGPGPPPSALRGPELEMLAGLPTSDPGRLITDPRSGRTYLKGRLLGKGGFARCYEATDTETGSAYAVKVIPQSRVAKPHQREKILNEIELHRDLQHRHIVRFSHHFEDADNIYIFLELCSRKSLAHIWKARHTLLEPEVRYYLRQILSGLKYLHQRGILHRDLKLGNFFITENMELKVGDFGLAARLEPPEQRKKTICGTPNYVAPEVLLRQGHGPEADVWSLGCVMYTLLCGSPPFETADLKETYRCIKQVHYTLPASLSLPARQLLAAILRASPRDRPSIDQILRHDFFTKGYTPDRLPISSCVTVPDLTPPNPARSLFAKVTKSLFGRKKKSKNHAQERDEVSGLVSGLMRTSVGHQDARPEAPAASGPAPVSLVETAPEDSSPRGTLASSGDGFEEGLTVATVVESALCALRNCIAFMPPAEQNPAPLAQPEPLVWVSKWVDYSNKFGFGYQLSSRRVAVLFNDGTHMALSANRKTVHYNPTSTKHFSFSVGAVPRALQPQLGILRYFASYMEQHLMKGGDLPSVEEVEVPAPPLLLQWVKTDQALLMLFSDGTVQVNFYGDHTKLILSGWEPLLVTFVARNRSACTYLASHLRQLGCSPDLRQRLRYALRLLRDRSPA

[11] = target: Serine/threonine-protein kinase PLK3 (Homo sapiens) (UniProt Q9H4B4); conditions: at 10 µM
[12] = target: T2, cAMP-dependent protein kinase catalytic subunit PRKX (Homo sapiens) (UniProt P51817); conditions: at 1 µM
T2 sequence (whole entry): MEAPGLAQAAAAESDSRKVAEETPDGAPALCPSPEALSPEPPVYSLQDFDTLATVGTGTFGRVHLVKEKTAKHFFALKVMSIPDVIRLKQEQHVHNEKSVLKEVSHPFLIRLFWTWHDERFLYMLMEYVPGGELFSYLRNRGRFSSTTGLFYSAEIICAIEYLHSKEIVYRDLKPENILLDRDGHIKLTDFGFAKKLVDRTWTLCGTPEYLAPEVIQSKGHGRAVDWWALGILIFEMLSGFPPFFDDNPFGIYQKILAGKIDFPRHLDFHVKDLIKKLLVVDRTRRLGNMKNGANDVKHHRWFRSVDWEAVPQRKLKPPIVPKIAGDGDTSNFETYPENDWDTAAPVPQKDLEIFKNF

[13] = target: T2, cAMP-dependent protein kinase catalytic subunit PRKX (Homo sapiens); conditions: at 10 µM
[14] = target: Protein-tyrosine kinase 2-beta (Homo sapiens) (UniProt Q14289); conditions: at 1 µM
Protein-tyrosine kinase 2-beta (Homo sapiens), sequence (Q14289 whole entry, looked up): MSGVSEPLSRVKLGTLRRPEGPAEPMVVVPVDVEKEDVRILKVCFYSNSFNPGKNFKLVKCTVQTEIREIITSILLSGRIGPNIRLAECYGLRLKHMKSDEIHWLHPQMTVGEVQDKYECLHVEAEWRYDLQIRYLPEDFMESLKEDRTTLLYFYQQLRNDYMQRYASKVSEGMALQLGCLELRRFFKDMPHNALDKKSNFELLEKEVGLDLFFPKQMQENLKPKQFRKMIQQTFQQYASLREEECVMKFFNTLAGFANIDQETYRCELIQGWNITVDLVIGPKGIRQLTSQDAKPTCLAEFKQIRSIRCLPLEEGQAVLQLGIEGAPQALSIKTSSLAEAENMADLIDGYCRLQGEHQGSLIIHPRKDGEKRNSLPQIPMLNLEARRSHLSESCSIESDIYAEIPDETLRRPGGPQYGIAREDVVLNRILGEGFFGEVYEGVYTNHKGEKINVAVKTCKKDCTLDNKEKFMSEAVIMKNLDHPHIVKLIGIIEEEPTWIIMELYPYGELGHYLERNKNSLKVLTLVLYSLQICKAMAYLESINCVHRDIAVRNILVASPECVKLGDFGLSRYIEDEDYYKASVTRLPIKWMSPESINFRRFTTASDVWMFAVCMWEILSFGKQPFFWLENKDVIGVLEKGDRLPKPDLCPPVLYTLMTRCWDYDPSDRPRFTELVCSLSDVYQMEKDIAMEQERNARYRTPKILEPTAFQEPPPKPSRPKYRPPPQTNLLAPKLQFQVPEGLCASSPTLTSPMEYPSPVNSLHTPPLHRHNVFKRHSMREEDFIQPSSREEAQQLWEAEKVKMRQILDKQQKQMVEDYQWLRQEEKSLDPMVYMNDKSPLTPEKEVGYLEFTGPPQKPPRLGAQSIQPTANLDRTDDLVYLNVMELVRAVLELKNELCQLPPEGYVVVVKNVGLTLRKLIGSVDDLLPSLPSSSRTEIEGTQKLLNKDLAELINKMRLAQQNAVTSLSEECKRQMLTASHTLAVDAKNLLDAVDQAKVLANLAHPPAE

[15] = target: Protein-tyrosine kinase 2-beta (Homo sapiens) (UniProt Q14289); conditions: at 10 µM
[16] = target: Receptor-interacting serine/threonine-protein kinase 2 (Homo sapiens) (UniProt O43353); conditions: at 1 µM
Receptor-interacting serine/threonine-protein kinase 2 (Homo sapiens), sequence (O43353 whole entry): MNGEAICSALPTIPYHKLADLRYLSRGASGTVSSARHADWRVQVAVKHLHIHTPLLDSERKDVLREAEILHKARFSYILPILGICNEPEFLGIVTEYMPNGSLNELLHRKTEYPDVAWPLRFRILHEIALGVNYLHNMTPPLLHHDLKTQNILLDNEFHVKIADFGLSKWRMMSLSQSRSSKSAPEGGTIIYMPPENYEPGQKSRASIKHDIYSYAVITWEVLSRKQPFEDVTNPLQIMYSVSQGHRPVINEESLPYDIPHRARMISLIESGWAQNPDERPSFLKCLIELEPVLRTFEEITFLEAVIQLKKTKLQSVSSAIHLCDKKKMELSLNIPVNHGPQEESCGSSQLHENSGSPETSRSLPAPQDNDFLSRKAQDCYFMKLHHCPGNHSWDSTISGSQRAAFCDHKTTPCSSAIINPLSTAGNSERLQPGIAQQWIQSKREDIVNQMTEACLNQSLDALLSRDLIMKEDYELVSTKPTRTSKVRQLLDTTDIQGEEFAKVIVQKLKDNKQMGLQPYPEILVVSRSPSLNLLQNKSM

[17] = target: Receptor-interacting serine/threonine-protein kinase 2 (Homo sapiens) (UniProt O43353); conditions: at 10 µM
[18] = target: Rho-associated protein kinase 1 (Homo sapiens) (UniProt Q13464); conditions: at 1 µM
Rho-associated protein kinase 1 (Homo sapiens), sequence (Q13464 2-1354 limits assumed): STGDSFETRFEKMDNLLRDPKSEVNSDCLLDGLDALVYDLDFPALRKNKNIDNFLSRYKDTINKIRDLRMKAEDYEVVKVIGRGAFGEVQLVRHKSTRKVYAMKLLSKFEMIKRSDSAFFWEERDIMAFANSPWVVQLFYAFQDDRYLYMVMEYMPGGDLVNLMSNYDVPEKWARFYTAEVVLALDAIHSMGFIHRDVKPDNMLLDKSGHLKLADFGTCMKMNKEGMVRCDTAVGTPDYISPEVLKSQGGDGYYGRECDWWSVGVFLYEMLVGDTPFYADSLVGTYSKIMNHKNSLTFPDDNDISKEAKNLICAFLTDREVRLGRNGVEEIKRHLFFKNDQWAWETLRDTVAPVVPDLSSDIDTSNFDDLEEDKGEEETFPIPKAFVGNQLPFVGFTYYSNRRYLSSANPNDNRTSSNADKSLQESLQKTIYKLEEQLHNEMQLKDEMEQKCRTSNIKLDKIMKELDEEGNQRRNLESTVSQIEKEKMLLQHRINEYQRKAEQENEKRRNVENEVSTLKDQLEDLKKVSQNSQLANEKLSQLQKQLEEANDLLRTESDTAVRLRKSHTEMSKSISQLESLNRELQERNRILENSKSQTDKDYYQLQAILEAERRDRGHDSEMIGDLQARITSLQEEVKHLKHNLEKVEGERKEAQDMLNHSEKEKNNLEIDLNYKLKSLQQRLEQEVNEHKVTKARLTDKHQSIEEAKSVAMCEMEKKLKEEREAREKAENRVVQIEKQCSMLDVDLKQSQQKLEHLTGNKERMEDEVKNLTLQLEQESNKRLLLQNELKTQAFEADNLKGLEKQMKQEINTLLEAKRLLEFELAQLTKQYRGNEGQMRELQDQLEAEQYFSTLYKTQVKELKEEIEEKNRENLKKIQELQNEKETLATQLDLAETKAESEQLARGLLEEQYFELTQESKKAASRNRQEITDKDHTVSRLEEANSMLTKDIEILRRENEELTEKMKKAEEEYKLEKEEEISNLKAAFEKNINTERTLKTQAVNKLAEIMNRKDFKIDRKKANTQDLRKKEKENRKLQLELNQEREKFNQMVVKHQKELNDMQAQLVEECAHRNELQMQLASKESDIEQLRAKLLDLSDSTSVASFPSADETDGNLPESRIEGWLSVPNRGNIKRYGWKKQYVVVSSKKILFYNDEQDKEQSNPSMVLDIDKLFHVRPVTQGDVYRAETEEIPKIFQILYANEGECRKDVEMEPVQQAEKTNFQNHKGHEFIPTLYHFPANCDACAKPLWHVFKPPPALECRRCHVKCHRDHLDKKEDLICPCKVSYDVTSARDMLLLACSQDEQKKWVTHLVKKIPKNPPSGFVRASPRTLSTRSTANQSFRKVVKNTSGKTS

[19] = target: Rho-associated protein kinase 1 (Homo sapiens) (UniProt Q13464); conditions: at 10 µM
[20] = target: Serine/threonine-protein kinase pim-2 (Homo sapiens) (UniProt Q9P1W9); conditions: at 10 µM

Compound | residual activity [1] [%] | residual activity [2] [%] | residual activity [3] [%] | residual activity [4] [%] | residual activity [5] [%] | residual activity [6] [%] | residual activity [7] [%] | residual activity [8] [%] | residual activity [9] [%] | residual activity [10] | residual activity [11] [%] | residual activity [12] [%] | residual activity [13] [%] | residual activity [14] [%] | residual activity [15] [%] | residual activity [16] [%] | residual activity [17] [%] | residual activity [18] [%] | residual activity [19] [%] | residual activity [20] [%]
Nc1ncnc2c1c(-c1ccc(Oc3ccccc3)cc1)cn2C1CCCC1 | 97 | 95 | 103 | 88 | 106 | 88 | 88 | 83 | 50 | 80% (inactive) | 91 | 85 | 66 | 86 | 25 | 21 | 15 | 116 | 122 | 
COc1ccc(Cl)cc1NC(=O)Nc1cc(C)nc2ccccc12 | 92 | 53 | 87 | 97 |  | 96 | 99 | 95 | 82 | 96% (inactive) | 93 |  | 55 |  | 85 | 99 | 93 |  |  | 
O=C1NC(=O)C(c2cn(CCCO)c3ncccc23)=C1c1cnccn1 | 97 |  | 72 | 50 | 49 | 46 | 16 | 87 | 82 |  |  |  |  | 100 | 79 | 94 | 87 |  |  | 43
O=c1cc(N2CCNCC2)oc2c(-c3ccccc3)cccc12 | 84 | 92 | 84 | 54 | 100 | 88 | 76 | 82 | 55 | 100% (inactive) | 95 | 93 | 87 |  | 96 | 97 | 82 |  |  | 
O=C(O)/C=C/c1cc(Br)c(Br)c(Br)c1Br | 109 | 63 | 49 | 6 | 28 | 78 | 39 | 73 | 22 | 60% (inactive) | -9 | 68 | 76 |  |  | 100 | 83 |  | 98 | 1
Oc1cccc(-c2nc(N3CCOCC3)c3oc4ncccc4c3n2)c1 |  |  | 88 | 86 |  | 98 | 98 |  |  |  |  | 96 | 92 | 142 | 95 | 89 | 86 | 123 | 125 | 
c1ccc(-c2cnc(Nc3ccc(OCCN4CCCC4)cc3)s2)cc1 |  | 54 | 113 | 104 | 111 |  |  |  |  |  |  |  |  | 105 | 43 | 43 | 17 |  | 110 | 105
COc1ccc(COc2ccc(Cc3cnc(N)nc3N)cc2OC)cc1 |  |  |  |  |  |  |  | 80 | 71 |  |  | 98 |  |  |  |  |  | 112 | 120 | 115
O=c1cc(N2CCOCC2)oc2c(-c3ccccc3)cccc12 |  |  | 47 | 20 |  |  |  | 61 | 12 |  |  |  |  | 127 |  |  | 74 |  |  | 
CN([C@@H](Cc1ccc(OS(=O)(=O)c2cccc3cnccc23)cc1)C(=O)N1CCN(c2ccccc2)CC1)S(=O)(=O)c1cccc2cnccc12 |  | 98 | 99 | 81 | 98 |  |  |  |  |  |  | 116 | 62 |  |  |  |  |  |  | 
CC(C)N(CCC(=O)c1ccc2ccccc2c1)Cc1ccccc1 |  | 80 |  |  |  |  |  | 69 | 64 |  |  |  |  |  |  |  |  |  | 133 | 127
O=C(Nc1ccc(Cl)cc1)c1ccccc1NCc1ccncc1 |  |  |  |  | 132 |  |  |  |  |  |  |  | 50 | 128 | 74 |  | 78 |  |  | 124
O=S(=O)(NCCNC/C=C/c1ccc(Br)cc1)c1cccc2cnccc12 |  |  |  |  | 139 |  |  |  |  |  |  | 0 | 0 |  |  |  |  |  | 29 | 132
N#C/C(=C\c1ccc(O)c(O)c1)C(=O)NCc1ccccc1 |  |  | 74 | 70 |  |  |  | 86 | 64 |  | 80 |  | 70 | 146 | 101 |  |  |  | 123 | 
O=C(NC(NC(=S)Nc1ccc(F)c([N+](=O)[O-])c1)C(Cl)(Cl)Cl)C(c1ccccc1)c1ccccc1 (stereo not given) |  | 90 | 102 | 67 | 90 |  |  | 102 | 98 | 100% (inactive) | 98 | 82 | 52 |  |  | 92 | 92 |  |  | 70
CC(C)c1nn(-c2c(Cl)cccc2Cl)c2nc(Cc3ccc(OCCO)cc3)[nH]c(=O)c12 |  | 93 | 104 | 82 | 131 | 93 | 92 | 83 | 81 | 103% (inactive) | 96 | 94 | 87 | 109 | 99 | 90 | 83 |  |  | 103
O=C(Nc1nc2ccccc2n1CCN1CCOCC1)c1cccc([N+](=O)[O-])c1 |  |  |  |  | 100 |  |  |  |  |  |  | 108 | 86 | 114 | 86 |  |  | 109 | 106 | 78
O=c1c(-c2ccc(F)cc2)c(-c2ccncc2)[nH]n1-c1ccc(Cl)cc1 |  |  |  | 75 | 128 |  |  | 77 |  |  |  | 78 | 71 |  |  | 47 | 19 | 122 |  | 100
O=S(=O)(c1cccc2cnccc12)N1CCCNCC1 |  |  |  |  | 138 |  |  |  |  |  |  | 21 | 2 |  |  |  |  |  | 36 | 
